From PubChem BioAssay
Sfp PPTase inh: Sfp phosphopantetheinyl transferase inhibition; AID 1490; Q9F4F7; Potency, µM, without a hit: largest response in the series, negative = inhibition, usual class: inhibitors; 3.5% of 310,000 active; Biochemical Sfp PPTase activity, qHTS;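 note: the enzyme is Sfp with the accession as filed and its product quenches rhodamine fluorescence; 0% = enzyme reaction without inhibitor and -100% = no enzyme wells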
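With Hepes-Na pH 7.6 buffer containing 10 mM MgCl2, Sfp (15 nM) modified BHQ-2-YbbR (12.5 uM) using rhodamine-CoA (5 uM). Two reads 30 minutes apart at 525/598 nm yielded each well's rate.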
G9a block: blocks human histone lysine methyltransferase G9a; Q96KQ7; G9a H3K9 monomethylation, AlphaScreen, 2 h; Potency, µM (titrated, usually from 102 µM), for inactives: at the highest dose activity, negative = inhibition, most hits filed as inhibitors; 8.8% of 350,000 active; note: % is set by controls: 0 for no effect and ±100 for the full control effect; nearly all actives have a fitted effect of over 75% in size
Target sequence (Q96KQ7 913-1193 limits assumed): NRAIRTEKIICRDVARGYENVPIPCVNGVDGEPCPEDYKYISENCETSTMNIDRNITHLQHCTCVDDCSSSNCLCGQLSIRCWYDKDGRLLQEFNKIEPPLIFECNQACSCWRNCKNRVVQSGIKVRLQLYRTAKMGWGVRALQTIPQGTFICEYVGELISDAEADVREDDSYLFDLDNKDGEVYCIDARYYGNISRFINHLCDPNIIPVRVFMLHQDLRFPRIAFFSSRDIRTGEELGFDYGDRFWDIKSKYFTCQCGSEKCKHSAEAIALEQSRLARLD
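Readings reflect AlphaScreen signal from monomethyl-H3K9 antibody detection. HMT at 20 nM; substrate b-H3K9 500 nM; cofactor SAM 20 uM; 2 h RT reaction; compounds tested as titrations in qHTS with 15 min preincubation.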
HP1b binding inh: inhibitors of HP1-beta chromodomain binding to methylated histone tails; AlphaScreen HP1-beta / biotin-H3K9me3 peptide binding; Potency, µM (titrated, usually from 114 µM), without a hit: at the top dose activity change, negative = inhibition, usual class: inhibitors; 0.56% of 390,000 active; AID 540317; P83916; note: nearly all actives have a fitted effect of over 70% in size
Target sequence (P83916 whole entry, looked up): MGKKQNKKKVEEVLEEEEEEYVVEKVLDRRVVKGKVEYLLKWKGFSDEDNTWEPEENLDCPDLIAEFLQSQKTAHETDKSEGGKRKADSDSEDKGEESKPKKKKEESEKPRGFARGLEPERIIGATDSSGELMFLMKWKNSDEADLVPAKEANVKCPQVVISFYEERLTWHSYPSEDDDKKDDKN
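HP1-beta protein (50 nM final) preincubated 30 min at room temperature with biotinylated H3(1-18)K9me3 peptide (50 nM) in PBS pH 7.4, 0.01% Tween-20, then compound added for 30 min. AlphaScreen streptavidin donor/nickel chelate acceptor beads (10 ug/mL final), 30 min dark, luminescence read.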
JMJD2A Tudor: blocks the human JMJD2A Tudor domain. 4.4% of 390,000 active. AID 504339. Potency, µM (top dose mostly 114 µM), inactives show at the highest dose activity change, negative = inhibition, usual class: inhibitors. O75164. AlphaScreen JMJD2A-Tudor / H3K4me3 peptide binding; note: % is set by controls: 0 for no effect and ±100 for the full control effect; nearly all actives have a fitted effect of over 50% in size
BAZ2B inh: inhibitors of human BAZ2B bromodomain. AlphaScreen BAZ2B-H3K14Ac peptide displacement. AID 504333. 4.4% of 360,000 active. Potency, µM (highest dose often 114 µM), inactives show at the highest dose activity change, negative = inhibition, usual class: inhibitors. Q9UIF8; note: % is set by controls: 0 for no effect and ±100 for the full control effect; nearly all actives have a fitted effect of over 60% in size
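Inhibition is scored as reduced AlphaScreen emission. The BAZ2B/b-H3(5-23)K14Ac complex (50 nM each) in PBS pH 7.4, 0.01% Tween-20 meets compound (up to 110 uM) for 30 min at RT before bead addition.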
L3MBTL1 block: inhibitors of human L3MBTL1. Q9Y468. AlphaScreen L3MBTL1–H3K9me1 peptide binding. Potency, µM (series often up to 57.1 µM), inactives show at the top dose activity, negative = inhibition, usual class: inhibitors. 0.66% of 230,000 active. AID 485360; note: % is set by controls: 0 for no effect and ±100 for the full control effect; nearly all actives have a fitted effect of over 60% in size
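Displacement of a biotinylated histone H3(1-15) peptide monomethylated at Lys9 (75 nM) from L3MBTL1 (50 nM) was measured by AlphaScreen after a 30 min room-temperature compound incubation; cefsulodin titration served as intraplate control.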
* marks the source's active call; other numbers are inactive results; u = inconclusive; x = no result given; [ ] = dose if it differs, or a comment. An excerpt weighted towards active compounds, which were near 12% of everything screened. Calls come from the whole dose curve; as a rule, active = well fitted curve in the direction sought with a large enough effect; inconclusive = small, poorly fitted or top-dose-only effect, or another doubt; inactive = no such curve, though single readings can be large; an effect the other way counts as inactive or inconclusive. Potency is the fitted concentration of half-maximal effect.

SMILES	Sfp PPTase inh	G9a block	HP1b binding inh	JMJD2A Tudor	BAZ2B inh	L3MBTL1 block
Cc1cc(C)c(NC(=O)CSc2nc(C)cc(C)c2C#N)c(C)c1	x	6%[59 µM]	39%	-4%	-16%	x
COc1ccc(/C=C/C(=O)N(CCC(N)=O)c2ccccc2)cc1S(=O)(=O)N1CCOCC1	x	50µM*	53%	6%	-2%	6%
COc1cc(C(=S)N2CCN(c3cccc(Cl)c3)CC2)ccc1O	10µM*	-5%[0.501 µM]	7.1µM*	63µM*	45µM*	-29%
CCCn1c(C)nc2c(NCCN(C)C)nc(C)nc21	1%	x	x	x	x	x
Cc1ccc2c(c1)c(=O)c(C(=O)c1ccccc1)cn2Cc1ccccc1F	x	-13%[59 µM]	14%	u	u	x
O=C(CN1CCOCC1)N/N=C/c1c(O)ccc2ccccc12	8%	-13%	52%	-12%	45µM*	-11%
Cc1ccc(CN2CCN(/N=C/c3cc(Br)cc(Br)c3O)CC2)c(C)c1	0%	40µM*	51%	-11%[57.1 µM]	1%	-8%
Cc1ccc(NC(=O)CN2C(=O)CCc3cc(S(=O)(=O)N4CCOCC4)ccc32)cc1F	x	-1%[12.7 µM]	29%	4%	-25%	x
C=CCn1c(CCC(O)COCCC)n[nH]c1=S (stereo not drawn)	-3%	-34%	26%	22µM*	-27%	-2%
O=C(Cn1c2[n+](c3ccc(C(F)(F)F)cc31)CCCCC2)Nc1ccccc1	u	u	12%	-6%	0%	44%
C=CCOc1c(Br)cc(CNn2cn[nH]c2=S)cc1OC	-10%	-131%[59 µM]	22%	79µM*	-11%	-3%
CC1(c2ccccc2)CC(C)(C)N2C(=O)/C(=C3\SC(=S)NC3=O)c3cccc1c32 (stereo not drawn)	-7%	u	14µM*	28µM*	u	-20%
COc1ccc(C(=O)Nc2nnc(SCc3cc(=O)n4cccc(C)c4n3)s2)cc1	x	2%[59 µM]	26%[57 µM]	-4%	3%	x
COc1c(Cl)cc(Cl)cc1CNCCSc1nnnn1C	x	16%[59 µM]	56%	-12%	-5%	x
O=C1CCC(=O)N1c1ccc(NC2CCN(Cc3ccccc3)CC2)c([N+](=O)[O-])c1	1%	12%	-2%[57 µM]	-25%	0%	27%
CCOC(=O)c1c(-c2ccccc2)csc1NC(=O)c1cc(S(=O)(=O)N2CCOCC2)ccc1C	u	32µM*	u	-11%	2%	-1%
CCOC(=O)c1ccc(S(=O)(=O)N2CCN(CC(O)COc3cccc(C(C)=O)c3)CC2)cc1 (stereo not drawn)	-20%	-9%	-13%	18µM*	79µM*	x
CCc1ccc2[nH]c(=O)c(C(c3nnnn3CCOC)N3CCN(c4ccccc4F)CC3)cc2c1 (stereo not drawn)	8.9µM*	u	6%	-29%	-36%	x
COc1cc(CCC(=O)Nc2nnc(-c3cccnc3)s2)cc(OC)c1OC	-23%	40µM*	-10%	-20%	-5%	x
Cc1nn(CCC(=O)N2CCN(c3ccccc3)CC2)c(C)c1S(=O)(=O)N1CCCC1	x	-20%[12.7 µM]	11%	-8%	-37%	x
COc1ccc(C(C(=O)Nc2ccc(C(C)C)cc2)N(C)C(=O)Cc2cccs2)cc1 (stereo not drawn)	x	13%[59 µM]	45%	-29%	-5%	x
Oc1c(Cl)cc(Cl)c(Cl)c1CN1CCOCC1	x	x	-1%	-3%	x	x
CCOC(=O)c1[nH]c(C)c(CCC(=O)NCc2ccc(OCC)cc2)c1C	x	-16%[59 µM]	20%[57 µM]	-28%	-15%	x
CCOC(=O)N1CCN(Cc2nc3cc(NC(=O)c4ccccc4Cl)ccc3n2C(C)C)CC1	x	-1%[59 µM]	43%	-10%	-11%	x
CCn1c(-c2ccccc2O)n[nH]c1=S	u	14µM*	29%	4µM*	-32%	0%
SMILES	Sfp PPTase inh	G9a block	HP1b binding inh	JMJD2A Tudor	BAZ2B inh	L3MBTL1 block
O=C(Nc1cccc(F)c1)c1ccccc1-c1ccccc1	22%	6%	36%	-2%	19%	8%
Cc1ccc(S(=O)(=O)NNc2nc3ccccc3nc2C(F)(F)F)cc1	11µM*	1.4µM*	-85%	35µM*	45µM*	x
O=C(CN1CCN(C(=O)c2ccco2)CC1)Nc1cccc(S(=O)(=O)N2CCCC2)c1	x	u	22%	-14%	7%	-2%
Cc1cccc(NC(=O)C2CCCN(S(=O)(=O)c3c(C)noc3/C=C/N(C)C)C2)c1C (stereo not drawn)	x	-2%[59 µM]	23%	-29%	-32%	x
CCOc1ccc(C(=O)Nc2ccc3nn(-c4ccc(OC)c(Cl)c4)nc3c2)cc1	x	-2%[59 µM]	24%	-17%	2%	x
Cc1nnc(C)n1/N=C/c1c(O)ccc2ccccc12	-27%	7%[2.33 µM]	37%	8.9µM*	u	x
COc1ccc(C)cc1N(C(=O)c1ccc(C#N)cc1)C1=NC(C)(C)CS1	-5%	28µM*	29%	0%	-20%	x
CCOc1ccc(-n2c(SCc3nc(-c4ccc(OC)cc4)no3)nnc2-c2ccncc2)cc1	x	-7%[59 µM]	7%	-28%	-32%	x
c1ccc2c(c1)Sc1ccccc1N2CCN1CCCC1	0%	-41%[12.7 µM]	x	x	x	x
Cc1ccc2nc(CN3CCN(S(=O)(=O)c4ccccc4)CC3)oc2c1	x	6%[59 µM]	12%	-10%	-13%	x
Cc1cccc(C)c1OCC(=O)N/N=C/C=C/c1ccco1	-21%	32µM*	38%	-29%	-18%	x
Cc1cc(N2CCCC2)ccc1NC(=O)CN1C(=O)NC2(CCCCC2)C1=O	x	3.5µM*	-19%	-36%	-35%	-4%
O=C1NC(=S)CN1c1ccccc1	5.6µM*	11µM*	u	13µM*	-21%	6%
COc1ccccc1-c1nnc2n1N=C(c1ccc(O)c(O)c1)CS2	-20%	u	-2%	u	50µM*	-29%
CCN1CCN(C(=O)CCCCCn2c(=O)[nH]c3cc(C(=O)OC)ccc3c2=O)CC1	13%	u	13%	-18%	4%	x
CC(C)(C)n1nc2c(c1NC(=O)Cc1ccc(F)cc1)CSC2	u	45µM*	27%	-21%	7%	x
CCC(C)N1CCC2(CC1)N=c1c(c3c4c5c(C)c(O)c3c(O)c1=NC(=O)C(C)=CC=C[C@H](C)[C@H](O)[C@@H](C)[C@@H](O)[C@@H](C)[C@H](OC(C)=O)[C@H](C)[C@@H](OC)C=CO[C@@](C)(O5)C4=O)N2 (stereo partly drawn)	x	u	-24%	u	50µM*	-12%
COc1ccccc1C(=O)NCCn1cc(SCC(=O)Nc2ccccc2F)c2ccccc21	x	-9%[59 µM]	10%	-20%	-32%	x
O=[N+]([O-])c1ccc(Oc2ccc(F)cc2)c2ccncc12	-7%	u	-34%	u	50µM*	x
Cc1sc2nc(CSC(C)C(=O)Nc3cc(S(C)(=O)=O)ccc3Cl)[nH]c(=O)c2c1C (stereo not drawn)	x	50µM*	10%	-9%	-22%	u
